Test results as given in PubChem BioAssay.
A number with no mark means an inactive call. Entries that show only a call come without a potency. For some assays here: Potency and affinity values are given separately. Calls of active or inactive are those of the source. Unless noted, how the calls were made is not given here.

What was measured:
[1] = antimalarial activity against Dd2 strain (AID 2302;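 active means growth inhibition above 50% at the single 2 µM test dose, taken to imply half-maximal potency below 2 µM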); settings: P. falciparum Dd2 in RBCs, LDH growth readout, 72 h; at 2 µM; hits give high values
[2] = HepG2 cytotoxicity, primary screen, cytotoxicity control for P. falciparum antimalarial project, cell-based, ATP luminescence (AID 2303;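 active means inhibition above 50%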); settings: HepG2 viability, 24-48 h, at 10 µM, hits give high values
[3] = biological target: L-lactate dehydrogenase (Plasmodium falciparum (isolate CDC / Honduras)) (UniProt Q27743); assay: PfLDH activity inhibition – cell lysate, 3D7 strain, counter-screen for P. falciparum growth inhibition project (AID 2304); settings: P. falciparum 3D7 crude extract, LDH APAD/NBT absorbance; at 2 µM; hits give high values
[4] = inhibition of 3D7 malaria parasite growth – strain 3D7 (AID 2306); settings: P. falciparum 3D7 erythrocytic growth, LDH absorbance, 72 h; at 2 µM; hits give high values
[5] = biological target: Calcium-dependent protein kinase 1 (Plasmodium falciparum (isolate 3D7)) (UniProt P62344); assay: PfCDPK1 kinase inhibitors, biochemical, TCAMS library (AID 1159585; cut-off not given, nearly all actives have IC50 up to about 0.98 µM;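 further: inhibitors leave more ATP so luminescence rises with inhibition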); settings: recombinant PfCDPK1, Kinase-Glo ATP depletion luminescence
[6] = biological target: Plasmodium falciparum protein kinase 6 (PK6, PF3D7_1337100) (UniProt Q8IDW1); assay: PfPK6 kinase inhibitors, biochemical, TCAMS library (AID 1159586); settings: recombinant PfPK6, Kinase-Glo ATP depletion luminescence
[7] = biological target: Protein kinase 7 (PK7), Plasmodium falciparum 3D7 (PF3D7_0213400) (UniProt Q7YTF7); assay: inhibition of Plasmodium PK7 catalytic activity – biochemical, TCAMS antimalarial set, Kinase-Glo luminescence (AID 1159587); settings: recombinant PfPK7, Kinase-Glo ATP depletion luminescence
[8] = biological target: Calcium-dependent protein kinase 4 (Plasmodium falciparum (isolate 3D7)) (UniProt Q8IBS5); assay: PfCDPK4 kinase inhibitors, biochemical, TCAMS library (AID 1159588; cut-off not given, nearly all actives have IC50 up to about 0.91 µM); settings: recombinant PfCDPK4, Kinase-Glo ATP depletion luminescence
Chain of Calcium-dependent protein kinase 4 (Plasmodium falciparum (isolate 3D7)) (Q8IBS5 whole entry, looked up): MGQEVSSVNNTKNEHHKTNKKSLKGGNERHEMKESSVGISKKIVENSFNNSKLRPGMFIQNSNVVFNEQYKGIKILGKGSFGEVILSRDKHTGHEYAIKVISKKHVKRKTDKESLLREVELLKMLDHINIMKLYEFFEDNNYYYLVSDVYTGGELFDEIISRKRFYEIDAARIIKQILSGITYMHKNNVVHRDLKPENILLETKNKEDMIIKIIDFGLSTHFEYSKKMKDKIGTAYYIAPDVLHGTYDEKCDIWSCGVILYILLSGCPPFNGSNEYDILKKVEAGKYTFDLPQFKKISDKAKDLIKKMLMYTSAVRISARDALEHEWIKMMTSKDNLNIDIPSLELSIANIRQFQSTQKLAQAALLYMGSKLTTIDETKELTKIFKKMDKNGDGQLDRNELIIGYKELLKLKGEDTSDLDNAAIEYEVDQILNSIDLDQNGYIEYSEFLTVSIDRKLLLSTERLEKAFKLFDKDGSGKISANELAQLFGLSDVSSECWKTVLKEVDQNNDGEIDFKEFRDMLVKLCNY

Chain of Plasmodium falciparum protein kinase 6 (PK6, PF3D7_1337100) (Q8IDW1 1-305): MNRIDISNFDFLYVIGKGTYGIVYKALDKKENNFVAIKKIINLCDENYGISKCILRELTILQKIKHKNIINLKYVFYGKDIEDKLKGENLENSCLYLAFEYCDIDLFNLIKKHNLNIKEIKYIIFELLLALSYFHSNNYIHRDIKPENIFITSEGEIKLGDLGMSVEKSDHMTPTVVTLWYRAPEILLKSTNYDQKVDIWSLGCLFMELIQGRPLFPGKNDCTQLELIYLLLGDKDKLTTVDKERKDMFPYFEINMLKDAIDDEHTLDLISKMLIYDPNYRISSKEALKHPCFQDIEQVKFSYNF
Chain of L-lactate dehydrogenase (Plasmodium falciparum (isolate CDC / Honduras)) (Q27743 whole entry, looked up): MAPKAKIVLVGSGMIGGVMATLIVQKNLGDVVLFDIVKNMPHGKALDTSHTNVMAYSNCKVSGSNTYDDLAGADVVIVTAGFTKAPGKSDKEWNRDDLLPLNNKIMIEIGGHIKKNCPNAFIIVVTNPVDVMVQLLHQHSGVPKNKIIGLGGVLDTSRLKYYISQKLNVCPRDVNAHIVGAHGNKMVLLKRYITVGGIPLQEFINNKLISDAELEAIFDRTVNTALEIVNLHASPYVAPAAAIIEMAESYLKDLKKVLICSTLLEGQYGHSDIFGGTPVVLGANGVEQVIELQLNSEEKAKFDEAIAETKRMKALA
Chain of Protein kinase 7 (PK7), Plasmodium falciparum 3D7 (PF3D7_0213400) (Q7YTF7 1-343): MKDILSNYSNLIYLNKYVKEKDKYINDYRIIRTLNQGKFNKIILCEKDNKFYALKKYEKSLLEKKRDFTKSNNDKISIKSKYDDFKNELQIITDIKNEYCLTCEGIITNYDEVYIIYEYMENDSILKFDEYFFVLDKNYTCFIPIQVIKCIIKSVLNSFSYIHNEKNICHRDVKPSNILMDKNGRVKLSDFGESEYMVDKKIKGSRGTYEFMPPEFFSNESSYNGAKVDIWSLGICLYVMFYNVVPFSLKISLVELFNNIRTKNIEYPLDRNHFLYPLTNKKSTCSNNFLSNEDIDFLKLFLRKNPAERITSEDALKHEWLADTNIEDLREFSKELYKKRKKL
Chain of Calcium-dependent protein kinase 1 (Plasmodium falciparum (isolate 3D7)) (P62344 whole entry, looked up): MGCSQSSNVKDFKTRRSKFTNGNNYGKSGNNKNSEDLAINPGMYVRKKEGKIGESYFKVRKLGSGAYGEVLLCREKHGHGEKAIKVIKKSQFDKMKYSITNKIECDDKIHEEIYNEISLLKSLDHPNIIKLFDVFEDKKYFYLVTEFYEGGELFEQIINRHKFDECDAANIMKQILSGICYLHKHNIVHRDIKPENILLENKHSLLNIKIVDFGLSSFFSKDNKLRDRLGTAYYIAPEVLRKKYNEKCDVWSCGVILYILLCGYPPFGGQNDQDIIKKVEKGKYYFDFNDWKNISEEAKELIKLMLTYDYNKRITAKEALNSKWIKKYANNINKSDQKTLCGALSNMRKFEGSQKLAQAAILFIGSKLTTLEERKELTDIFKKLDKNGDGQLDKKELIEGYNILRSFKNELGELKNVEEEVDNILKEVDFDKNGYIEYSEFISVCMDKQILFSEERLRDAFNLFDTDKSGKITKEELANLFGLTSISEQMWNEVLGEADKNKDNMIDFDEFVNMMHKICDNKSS

SMILES | growth inhibition [1] | inhibition [2] | inhibition [3] | growth inhibition [4] | outcome [5] | outcome [6] | outcome [7] | outcome [8]
COc1ccccc1-c1ccc(CNC(=O)C(CN2CCN(C)CC2)c2ccccc2)cc1 (stereo not given) | 4% | 3% | 2% | 90% (active) | inactive | inactive | inactive | inactive
Oc1ccc(CCNc2nc(NCc3ccccc3Oc3ccc(C(F)(F)F)cc3)nc(N3CCNCC3)n2)cc1 | 2% | 26% | 0% | 86% (active) | inactive | inactive | inactive | inactive
Nc1nccc(-c2ccc3c(/C=C/c4ccccc4)cnc(N)c3c2)n1 | 100% (active) | 32% | 2% | 101% (active) | inactive | inactive | inactive | inactive
CCCCC(O)c1cc(O)c2c(c1)OC(C)(C)CC2C1=CCN(Cc2ccc3ccccc3c2)CC1 (stereo not given) | 97% (active) | 7% | 3% | 100% (active) | inactive | inactive | inactive | inactive
CCCCN(C)CC#Cc1ccc(-c2ccc3[nH]c(C)c(Br)c(=O)c3c2)cn1 | 93% (active) | 3% | -3% | 98% (active) | inactive | inactive | inactive | inactive
Cc1occc1C(=O)Nc1nc(-c2ccccn2)nc2ccsc12 | 98% (active) | 68% (active) | 5% | 98% (active) | inactive | inactive | inactive | inactive
CN(c1ccc2c(c1)nc(Nc1cc(C(C)(C)C)on1)n2C)c1ccnc(Nc2ccc(CS(C)(=O)=O)cc2)n1 | 13% | 77% (active) | -6% | 89% (active) | inactive | inactive | inactive | inactive
CC(C)(C)c1nn(-c2ccc(Cl)cc2)c2[nH]c(=O)c(CNC3CCCC3)cc12 | 99% (active) | -2% | 1% | 99% (active) | inactive | inactive | inactive | inactive
CC(C)CC(=O)NC1CCN(Cc2c(-c3cccs3)nc3ccccc3c2C(=O)N[C@@H](C)C2CCCCC2)CC1 | 97% (active) | -3% | -9% | 96% (active) | inactive | inactive | inactive | inactive
CN1CCCN(c2ccnc3cc4c(cc23)N(C(=O)c2ccc(Cl)c(Cl)c2)CC4)CC1 | 73% (active) | 20% | 2% | 101% (active) | inactive | inactive | inactive | inactive
CS(=O)(=O)N(CC(O)Cn1c2ccc(Cl)cc2c2cc(Cl)ccc21)c1ccccc1 (stereo not given) | 98% (active) | 2% | 0% | 101% (active) | inactive | inactive | inactive | inactive
COc1cc(C2CCN(CCCCNC(=O)c3ccc(NC(=O)c4cc(C(F)(F)F)cc(C(F)(F)F)c4)cc3)CC2)ccc1OC(C)C | 100% (active) | 21% | 4% | 100% (active) | inactive | inactive | inactive | inactive
COc1cc2nc(C)nc(Nc3ccc4c(ccn4Cc4ccccc4)c3)c2cc1OC | 99% (active) | 2% | -7% | 101% (active) | inactive | inactive | inactive | inactive
COc1ccccc1C1CCN(CCN2CCC(NC(=O)c3ccc(-c4ccc(C#N)cc4)cc3)CC2)CC1 | 42% | 31% | -5% | 99% (active) | inactive | inactive | inactive | inactive
CCCNC(=O)c1ccc(N2CCC(c3ccccc3C)CC2)nc1 | 80% (active) | 6% | 2% | 86% (active) | inactive | inactive | inactive | inactive
CCC(Nc1noc(-c2c(-c3ccccc3)noc2C)n1)c1ccccc1 (stereo not given) | 85% (active) | 4% | 1% | 99% (active) | inactive | inactive | inactive | inactive
Cc1cc(C(=O)Nc2ccc(OCc3ccccc3)cc2)on1 | 89% (active) | 1% | 1% | 87% (active) | inactive | inactive | inactive | inactive
COc1cc2nc(N3CCC(CNC(=O)c4ccc(OC(F)(F)F)cc4)CC3)nc(N)c2cc1OC | 98% (active) | 16% | -3% | 100% (active) | inactive | inactive | inactive | inactive
CNC(=O)c1ccccc1Nc1cc(Nc2cc(OC)ccn2)ncc1Cl | 100% (active) | 69% (active) | 5% | 100% (active) | inactive | inactive | inactive | inactive
CCN(CC)Cc1cccc(-c2cc3c(-c4ccc(C(=O)O)c(C(C)C)c4)ccnc3[nH]2)c1OC | 99% (active) | 57% (active) | -2% | 99% (active) | inactive | inactive | inactive | inactive

SMILES | growth inhibition [1] | inhibition [2] | inhibition [3] | growth inhibition [4] | outcome [5] | outcome [6] | outcome [7] | outcome [8]
O=C(Nc1cccc(CN2CCN(C(=O)c3cccc(Cl)c3)CC2)c1)c1cccs1 | 94% (active) | 17% | -6% | 94% (active) | inactive | inactive | inactive | inactive
Cc1nc(-c2ccc(-c3ccc(C(=O)Nc4ccc(C(C)C)c(OCCN(C)C)c4)cc3)c(C)c2)no1 | 45% | 49% | -2% | 99% (active) | inactive | inactive | inactive | inactive
Cc1cccc2[nH]c(-c3ccc(-c4ccc(C(=O)NCCc5cn(C)cn5)cc4)s3)nc12 | 8% | -6% | -2% | 88% (active) | inactive | inactive | inactive | inactive
NC1CCN(Cc2cccc(-c3cccc(-c4nc5ccccc5[nH]4)c3)c2)C1 (stereo not given) | -2% | 14% | -3% | 100% (active) | inactive | inactive | inactive | inactive
COc1cc2nc(N3CCC(CNC(=O)c4ccc(-c5ccc(C#N)cc5)cc4)CC3)nc(N)c2cc1OC | 99% (active) | 21% | -4% | 100% (active) | inactive | inactive | inactive | inactive
CN1CCN(CCCN(Cc2csc(-c3ccc(CNCc4ccccc4)cc3)n2)C(=O)Nc2cccc(Cl)c2)CC1 | 67% (active) | 32% | -5% | 102% (active) | inactive | inactive | inactive | inactive
CC(C)c1ccc2[nH]c(C(=O)NC3CCC(N4CCCc5ccc(C#N)cc5C4)CC3)cc2c1 (stereo not given) | 27% | 48% | -3% | 91% (active) | inactive | inactive | inactive | inactive
CN1CCN(CC(=O)Nc2cccc(-c3cccc(-c4nc5ccccc5[nH]4)c3)c2)CC1 | 27% | 11% | 3% | 90% (active) | inactive | inactive | inactive | inactive
COc1ccc(-c2cccc(NC(=O)c3ccc(Cl)cc3)c2)cc1CN1CCC(O)CC1 | 43% | 51% (active) | 3% | 100% (active) | inactive | inactive | inactive | inactive
C=C(C)COc1ccc(-c2n[nH]c(C(F)(F)F)c2-c2ccccc2OC)c(O)c1 | 72% (active) | 19% | -5% | 98% (active) | inactive | inactive | inactive | inactive
Cc1cc(NC(=O)c2coc3cc(F)c(N4C[C@@H](C)N(C)[C@@H](C)C4)cc23)cnc1-c1ccc(C#N)cc1 | 71% (active) | 35% | -3% | 99% (active) | inactive | inactive | inactive | inactive
COc1ccc(CCN(C)CCCN2CCC(NC(=O)c3cccc4c(=O)c5ccccc5[nH]c34)CC2)cc1OC | 72% (active) | 19% | 2% | 99% (active) | inactive | inactive | inactive | inactive
NCCNc1ccc([N+](=O)[O-])cc1C(=O)Nc1cccc(C(F)(F)F)c1 | 33% | 1% | 0% | 94% (active) | inactive | inactive | inactive | inactive
Cc1ccc(-c2noc(=O)n2CC(=O)Nc2ccccc2-c2ccccc2)cc1 | 86% (active) | -1% | 2% | 100% (active) | inactive | inactive | inactive | inactive
O=C(Nc1ccc(-c2nc3ccccc3[nH]2)cc1)c1ccc(N2CCOCC2)c([N+](=O)[O-])c1 | 28% | 47% | -8% | 101% (active) | inactive | inactive | inactive | inactive
NC(N)=NN=Cc1c2ccccc2c(Cl)c2cc(Cl)ccc12 | 28% | 26% | -3% | 97% (active) | inactive | inactive | inactive | inactive
CN(C)CCN1CCN(Cc2cccc(-c3csc(-c4nc5ccccc5[nH]4)c3)c2)CC1 | 97% (active) | 28% | -5% | 100% (active) | inactive | inactive | inactive | inactive
CCC[C@@H]([C@@H](CC(C)C)C(=O)N[C@H](C(=O)Nc1nccs1)C(C)(C)SCCNC(=O)OCC)N(O)C=O | 97% (active) | -8% | -7% | 95% (active) | inactive | inactive | inactive | inactive
O=C(N[C@H]1CCN(Cc2ccc(OCCN3CCNCC3)c3ccccc23)C1)c1ccc(Cl)c(Cl)c1 | 99% (active) | 53% (active) | -2% | 100% (active) | inactive | inactive | inactive | inactive
CN(CCN(C)CC(O)c1ccc(Cl)c(Cl)c1)CC(O)c1ccc(Cl)c(Cl)c1 (stereo not given) | 73% (active) | 22% | -2% | 91% (active) | inactive | inactive | inactive | inactive
